# Measurements taken from ChEMBL document CHEMBL1961873, “Compounds: GSK PKIS; Assays: Nanosyn kinase panel” (2012).
# How the values were obtained:
# [1] = target: Platelet-derived growth factor receptor beta (Homo sapiens) (UniProt P09619); conditions: at 1 µM;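 further: each value is a mean percent inhibition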
# [2] = target: Tyrosine-protein kinase FRK (Homo sapiens) (UniProt P42685); conditions: at 0.1 µM
# [3] = target: Tyrosine-protein kinase FRK (Homo sapiens) (UniProt P42685); conditions: at 1 µM
# [4] = target: Protein-tyrosine kinase 2-beta (Homo sapiens) (UniProt Q14289); conditions: at 0.1 µM
# [5] = target: Protein-tyrosine kinase 2-beta (Homo sapiens) (UniProt Q14289); conditions: at 1 µM
# [6] = target: Proto-oncogene tyrosine-protein kinase receptor Ret (Homo sapiens) (UniProt P07949); conditions: at 0.1 µM
# Proto-oncogene tyrosine-protein kinase receptor Ret (Homo sapiens), sequence (P07949 whole entry): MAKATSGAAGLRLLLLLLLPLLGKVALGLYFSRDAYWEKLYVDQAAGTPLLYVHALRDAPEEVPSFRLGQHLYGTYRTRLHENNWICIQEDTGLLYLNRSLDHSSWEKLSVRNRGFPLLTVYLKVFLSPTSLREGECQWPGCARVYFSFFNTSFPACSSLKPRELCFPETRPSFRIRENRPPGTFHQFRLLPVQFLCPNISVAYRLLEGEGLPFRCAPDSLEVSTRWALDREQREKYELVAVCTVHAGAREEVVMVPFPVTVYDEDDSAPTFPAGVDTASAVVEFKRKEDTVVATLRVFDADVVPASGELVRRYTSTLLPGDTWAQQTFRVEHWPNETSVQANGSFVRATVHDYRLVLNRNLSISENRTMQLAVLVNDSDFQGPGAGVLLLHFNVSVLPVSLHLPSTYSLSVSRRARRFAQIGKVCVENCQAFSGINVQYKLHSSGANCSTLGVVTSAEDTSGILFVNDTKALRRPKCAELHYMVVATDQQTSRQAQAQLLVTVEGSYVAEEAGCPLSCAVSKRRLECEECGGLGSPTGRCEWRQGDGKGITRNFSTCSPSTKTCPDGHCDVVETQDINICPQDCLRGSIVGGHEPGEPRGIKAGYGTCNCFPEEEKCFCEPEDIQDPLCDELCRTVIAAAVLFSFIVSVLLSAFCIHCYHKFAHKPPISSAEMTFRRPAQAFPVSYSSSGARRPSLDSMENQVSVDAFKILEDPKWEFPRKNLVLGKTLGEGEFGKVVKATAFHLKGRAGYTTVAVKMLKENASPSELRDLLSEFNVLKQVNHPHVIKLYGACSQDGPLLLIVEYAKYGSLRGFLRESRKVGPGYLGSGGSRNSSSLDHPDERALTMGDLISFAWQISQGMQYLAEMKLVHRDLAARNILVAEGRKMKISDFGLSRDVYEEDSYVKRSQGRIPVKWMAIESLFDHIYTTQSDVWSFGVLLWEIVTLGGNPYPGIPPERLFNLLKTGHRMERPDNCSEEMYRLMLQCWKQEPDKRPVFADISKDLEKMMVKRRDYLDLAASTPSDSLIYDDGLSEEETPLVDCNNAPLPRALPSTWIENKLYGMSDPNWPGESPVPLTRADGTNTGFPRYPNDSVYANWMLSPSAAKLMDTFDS
# [7] = target: Proto-oncogene tyrosine-protein kinase receptor Ret (Homo sapiens) (UniProt P07949); conditions: at 1 µM
# [8] = test system: Proto-oncogene tyrosine-protein kinase receptor Ret (Homo sapiens), P07949 [V804L]; conditions: at 0.1 µM
# Proto-oncogene tyrosine-protein kinase receptor Ret (Homo sapiens), P07949 [V804L], sequence (P07949 whole entry V804L): as the sequence (P07949 whole entry) above, with V804L counted along it
# [9] = test system: Proto-oncogene tyrosine-protein kinase receptor Ret (Homo sapiens), P07949 [V804L]; conditions: at 1 µM
# [10] = test system: Proto-oncogene tyrosine-protein kinase receptor Ret (Homo sapiens), P07949 [Y791F]; conditions: at 0.1 µM
# Proto-oncogene tyrosine-protein kinase receptor Ret (Homo sapiens), P07949 [Y791F], sequence (P07949 whole entry Y791F): as the sequence (P07949 whole entry) above, with Y791F counted along it
# [11] = test system: Proto-oncogene tyrosine-protein kinase receptor Ret (Homo sapiens), P07949 [Y791F]; conditions: at 1 µM
# [12] = target: Macrophage-stimulating protein receptor (Homo sapiens) (UniProt Q04912); conditions: at 0.1 µM
# [13] = target: Macrophage-stimulating protein receptor (Homo sapiens) (UniProt Q04912); conditions: at 1 µM
# [14] = target: Proto-oncogene tyrosine-protein kinase ROS (Homo sapiens) (UniProt P08922); conditions: at 0.1 µM
# Proto-oncogene tyrosine-protein kinase ROS (Homo sapiens), sequence (P08922 whole entry): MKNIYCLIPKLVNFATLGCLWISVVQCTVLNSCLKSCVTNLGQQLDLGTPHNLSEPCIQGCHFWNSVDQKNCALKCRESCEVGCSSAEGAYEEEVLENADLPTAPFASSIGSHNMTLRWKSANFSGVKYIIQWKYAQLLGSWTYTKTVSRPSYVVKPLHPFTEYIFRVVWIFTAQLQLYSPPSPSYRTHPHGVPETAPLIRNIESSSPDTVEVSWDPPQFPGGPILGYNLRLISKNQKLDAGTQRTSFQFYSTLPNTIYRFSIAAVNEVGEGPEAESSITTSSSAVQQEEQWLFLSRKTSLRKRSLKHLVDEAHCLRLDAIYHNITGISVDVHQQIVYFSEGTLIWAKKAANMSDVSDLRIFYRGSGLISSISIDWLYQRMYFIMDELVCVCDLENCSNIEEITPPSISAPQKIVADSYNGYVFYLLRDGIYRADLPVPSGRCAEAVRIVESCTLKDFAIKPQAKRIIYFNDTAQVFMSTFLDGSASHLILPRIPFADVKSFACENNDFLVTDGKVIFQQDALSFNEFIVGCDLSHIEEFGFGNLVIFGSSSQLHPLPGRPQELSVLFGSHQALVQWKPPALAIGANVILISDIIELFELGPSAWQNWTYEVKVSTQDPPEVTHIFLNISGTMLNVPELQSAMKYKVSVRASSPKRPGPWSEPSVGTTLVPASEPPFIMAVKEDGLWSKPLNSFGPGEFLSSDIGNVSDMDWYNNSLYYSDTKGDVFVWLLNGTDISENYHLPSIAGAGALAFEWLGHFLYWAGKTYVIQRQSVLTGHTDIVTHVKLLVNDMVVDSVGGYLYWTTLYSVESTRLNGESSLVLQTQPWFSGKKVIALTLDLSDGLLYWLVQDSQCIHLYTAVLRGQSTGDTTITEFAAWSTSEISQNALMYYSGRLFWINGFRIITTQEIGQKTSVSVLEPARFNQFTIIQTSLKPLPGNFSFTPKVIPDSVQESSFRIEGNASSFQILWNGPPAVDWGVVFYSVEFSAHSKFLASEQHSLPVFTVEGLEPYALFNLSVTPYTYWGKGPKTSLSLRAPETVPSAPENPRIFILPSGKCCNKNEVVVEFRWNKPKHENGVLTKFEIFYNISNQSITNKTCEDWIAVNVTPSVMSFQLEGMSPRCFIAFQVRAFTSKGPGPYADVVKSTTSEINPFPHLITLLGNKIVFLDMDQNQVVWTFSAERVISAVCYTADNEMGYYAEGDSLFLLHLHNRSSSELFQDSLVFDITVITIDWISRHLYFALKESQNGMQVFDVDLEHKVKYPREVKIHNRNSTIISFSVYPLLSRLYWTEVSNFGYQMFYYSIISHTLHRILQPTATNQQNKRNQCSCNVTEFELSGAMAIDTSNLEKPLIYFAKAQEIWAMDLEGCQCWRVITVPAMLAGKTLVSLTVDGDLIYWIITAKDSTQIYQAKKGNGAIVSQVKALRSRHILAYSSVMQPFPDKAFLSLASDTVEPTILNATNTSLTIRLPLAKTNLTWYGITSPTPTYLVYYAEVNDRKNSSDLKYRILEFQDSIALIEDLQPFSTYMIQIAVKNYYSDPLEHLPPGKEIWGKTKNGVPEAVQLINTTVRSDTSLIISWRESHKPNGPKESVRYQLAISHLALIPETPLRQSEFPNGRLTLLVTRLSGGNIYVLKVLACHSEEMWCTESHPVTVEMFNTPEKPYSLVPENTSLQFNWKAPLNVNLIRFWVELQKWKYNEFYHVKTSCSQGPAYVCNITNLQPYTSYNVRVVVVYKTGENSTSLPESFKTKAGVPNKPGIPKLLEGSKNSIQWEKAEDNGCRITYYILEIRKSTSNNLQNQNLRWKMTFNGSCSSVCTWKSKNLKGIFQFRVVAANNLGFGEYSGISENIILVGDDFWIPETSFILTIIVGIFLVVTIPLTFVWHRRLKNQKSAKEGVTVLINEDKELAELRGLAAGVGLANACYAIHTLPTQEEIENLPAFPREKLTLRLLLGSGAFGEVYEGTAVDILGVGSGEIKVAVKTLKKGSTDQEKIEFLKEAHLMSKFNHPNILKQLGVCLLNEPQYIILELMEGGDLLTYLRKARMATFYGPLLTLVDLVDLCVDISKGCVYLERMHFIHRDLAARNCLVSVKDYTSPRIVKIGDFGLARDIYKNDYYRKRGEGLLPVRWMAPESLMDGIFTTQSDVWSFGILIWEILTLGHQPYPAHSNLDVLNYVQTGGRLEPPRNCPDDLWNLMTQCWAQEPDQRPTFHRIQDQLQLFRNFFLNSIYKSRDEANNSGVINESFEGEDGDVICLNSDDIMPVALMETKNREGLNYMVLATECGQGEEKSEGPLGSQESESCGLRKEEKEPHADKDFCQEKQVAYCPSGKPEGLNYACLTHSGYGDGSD
# [15] = target: Proto-oncogene tyrosine-protein kinase ROS (Homo sapiens) (UniProt P08922); conditions: at 1 µM
# [16] = target: Proto-oncogene tyrosine-protein kinase Src (Homo sapiens) (UniProt P12931); conditions: at 0.1 µM
# Proto-oncogene tyrosine-protein kinase Src (Homo sapiens), sequence (P12931 2-536 limits assumed): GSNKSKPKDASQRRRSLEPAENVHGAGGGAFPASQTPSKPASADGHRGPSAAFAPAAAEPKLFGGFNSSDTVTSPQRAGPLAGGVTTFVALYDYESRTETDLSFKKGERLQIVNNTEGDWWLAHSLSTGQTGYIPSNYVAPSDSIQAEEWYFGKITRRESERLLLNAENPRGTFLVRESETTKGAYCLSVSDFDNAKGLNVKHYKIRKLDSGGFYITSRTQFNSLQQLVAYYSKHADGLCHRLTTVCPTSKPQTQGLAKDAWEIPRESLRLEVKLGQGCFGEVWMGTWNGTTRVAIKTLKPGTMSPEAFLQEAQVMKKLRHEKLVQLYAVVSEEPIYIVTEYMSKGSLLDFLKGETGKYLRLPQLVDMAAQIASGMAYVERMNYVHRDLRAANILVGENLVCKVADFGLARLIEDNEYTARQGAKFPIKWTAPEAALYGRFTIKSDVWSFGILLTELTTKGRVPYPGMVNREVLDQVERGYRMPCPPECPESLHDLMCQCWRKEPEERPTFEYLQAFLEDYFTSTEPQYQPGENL
# [17] = target: Proto-oncogene tyrosine-protein kinase Src (Homo sapiens) (UniProt P12931); conditions: at 1 µM
# [18] = target: Tyrosine-protein kinase Srms (Homo sapiens) (UniProt Q9H3Y6); conditions: at 0.1 µM
# Tyrosine-protein kinase Srms (Homo sapiens), sequence (Q9H3Y6 whole entry): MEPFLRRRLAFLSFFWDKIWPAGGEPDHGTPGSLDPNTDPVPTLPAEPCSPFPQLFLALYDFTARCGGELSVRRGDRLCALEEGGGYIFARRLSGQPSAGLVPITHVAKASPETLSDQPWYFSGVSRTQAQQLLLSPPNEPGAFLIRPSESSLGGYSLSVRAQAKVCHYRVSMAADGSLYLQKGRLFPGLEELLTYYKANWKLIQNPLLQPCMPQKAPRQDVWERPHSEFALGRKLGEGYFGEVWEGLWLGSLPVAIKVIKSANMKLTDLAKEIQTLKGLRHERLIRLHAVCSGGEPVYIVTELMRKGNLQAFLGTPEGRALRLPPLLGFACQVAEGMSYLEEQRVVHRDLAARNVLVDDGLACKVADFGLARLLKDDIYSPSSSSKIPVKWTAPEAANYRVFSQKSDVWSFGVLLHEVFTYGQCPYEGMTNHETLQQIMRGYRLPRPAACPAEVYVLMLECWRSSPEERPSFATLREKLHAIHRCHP
# [19] = target: Tyrosine-protein kinase Srms (Homo sapiens) (UniProt Q9H3Y6); conditions: at 1 µM
# [20] = target: Tyrosine-protein kinase SYK (Homo sapiens) (UniProt P43405); conditions: at 0.1 µM;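 further: reported percentages are mean inhibition values for SYK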
# Tyrosine-protein kinase FRK (Homo sapiens), sequence (P42685 whole entry): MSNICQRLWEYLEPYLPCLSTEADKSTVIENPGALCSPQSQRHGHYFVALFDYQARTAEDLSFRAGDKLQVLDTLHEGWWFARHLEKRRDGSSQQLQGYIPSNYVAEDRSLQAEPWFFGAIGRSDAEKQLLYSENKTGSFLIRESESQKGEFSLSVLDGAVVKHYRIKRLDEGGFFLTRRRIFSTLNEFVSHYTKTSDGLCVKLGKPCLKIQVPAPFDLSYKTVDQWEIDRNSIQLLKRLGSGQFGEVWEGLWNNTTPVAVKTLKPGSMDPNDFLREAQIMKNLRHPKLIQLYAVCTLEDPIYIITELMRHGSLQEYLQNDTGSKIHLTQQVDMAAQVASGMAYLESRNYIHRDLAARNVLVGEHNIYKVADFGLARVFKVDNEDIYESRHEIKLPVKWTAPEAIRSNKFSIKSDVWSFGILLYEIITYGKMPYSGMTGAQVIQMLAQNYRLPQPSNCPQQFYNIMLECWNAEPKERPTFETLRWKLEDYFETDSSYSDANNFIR
Compound,inhibition [1] [%],inhibition [2] [%],inhibition [3] [%],inhibition [4] [%],inhibition [5] [%],inhibition [6] [%],inhibition [7] [%],inhibition [8] [%],inhibition [9] [%],inhibition [10] [%],inhibition [11] [%],inhibition [12] [%],inhibition [13] [%],inhibition [14] [%],inhibition [15] [%],inhibition [16] [%],inhibition [17] [%],inhibition [18] [%],inhibition [19] [%],inhibition [20] [%]
Cc1cc(-c2ccccn2)cc(C)c1/C=C/c1cncc(-c2nn[nH]n2)c1,13.4,1.59,4.57,3.75,13.3,5.88,5.38,3.85,5.09,5.19,9.36,3.67,3.94,9.51,10.9,7.7,15.4,-2.18,11.8,-0.33
COC(=O)c1ccc2c(c1)C(=Cc1cc(Br)c(O)c(Br)c1)C(=O)N2,6.26,1.55,7.02,3.82,13.8,7.67,25.8,7.28,39.8,12.2,21.5,1.56,3.36,6.38,9.41,8.74,19.6,30.9,75.9,0.74
Cc1cc(O)cc(C)c1/C=C/c1cncc(C(=O)N(C)C)c1,10,-0.14,1.73,5.04,3.05,8.48,11.8,6.64,9.06,8.23,11.9,4.1,11,3.04,7.84,1.66,7.43,0.98,1.27,-1.67
COc1cccc(-n2ncc3c(N/N=C/c4ccc(C)cc4)ncnc32)c1,21.1,2.86,5.6,4.06,15.8,3,11.5,3.72,10.2,4.38,13.9,2.1,9.64,14.2,38.4,14.2,32.9,-2.37,-0.01,0.52
[O-][S+]1CCN(Cc2ccc(-c3ccc4ncnc(Nc5ccc(OCc6ccccc6)c(Cl)c5)c4c3)o2)CC1,4.43,0.22,1.48,6.05,1.47,3.12,3.49,2.69,3.13,4.06,5.41,1.76,1.89,2.65,3.8,1.76,6.34,-2.27,-2,1.18
NS(=O)(=O)c1ccc(NC=C2C(=O)Nc3ccc4ncsc4c32)cc1,89.8,4.28,4.47,21.8,66.8,47.7,79.9,59,78.3,46.1,72.4,10.4,56.3,17.3,36.8,14.2,61.9,-1.05,0.07,-8.02
CS(=O)(=O)CCNCc1nc(-c2ccc3ncnc(Nc4ccc(OCc5cccc(C(F)(F)F)c5)cc4)c3c2)cs1,10.1,1.71,0.38,-1.25,2.41,5.26,4.11,2.89,5.13,7.97,5.88,4.48,2.59,4.03,4.18,6.29,7.64,-0.76,-3.56,0.35
CN(C)C(=O)O[C@@H]1CN[C@@H](C#Cc2cc3ncnc(Nc4ccc(OCc5cccc(F)c5)c(Cl)c4)c3s2)C1,9.98,0.71,2.18,-3.27,3.14,3.72,4.94,0.31,-0.74,3.85,0.86,-3.14,-2.46,1.04,4.92,3.94,3.62,-1.8,-0.67,6.58
O=C(Nc1ccc(Oc2ccc3[nH]c(NC(=O)c4ccco4)nc3c2)cc1)Nc1cc(C(F)(F)F)ccc1F,58.3,0.19,2.9,0.95,12.9,77.7,84.2,45.6,75.7,50.9,82.3,-2.7,17.2,0.05,11.1,7.67,37,3.74,-0.11,1.01
NS(=O)(=O)c1cccc(Nc2cc(-c3ccc(F)cc3)n[nH]2)c1,38,1.05,2.07,7.64,12.6,4.74,17.9,5.42,25.3,3.26,23.6,-6.54,8.51,4.34,4.36,3.21,10.4,-0.24,2.26,-3.53
Cc1ccc(C(=O)NC2CC2)cc1-c1ccc2[nH]ncc2c1,6.94,-2.56,-4.36,-4.62,-8.03,-2.17,-0.48,-1.65,0.72,-3.09,-0.71,-3.31,-6.03,0.92,1.49,-6.61,-7.08,-1.77,0.94,-1.71
COc1cc(Nc2nccc(-c3cnn4ncccc34)n2)cc(OC)c1,84.5,1.76,5.05,38.9,95.9,9.58,25.4,6.17,33.5,4.62,33.6,4,22.3,57,87,17.1,63.9,0.34,6.85,-0.4
CN1CCN(C(=O)c2ccc(NC(=O)Nc3ccc(N(C)c4ccnc(Nc5ccc(CS(C)(=O)=O)cc5)n4)cc3)cc2)CC1,79.3,1.47,4.04,29.2,88.6,38.8,76.8,27.2,67.1,60.7,82.8,18.6,58.6,14.6,54.1,10.7,42.2,0.11,5.6,-0.89
